Shown are actives, neighbours in structure and some others; about 12% of the full set was active somewhere.
JMJD2A Tudor inh: JMJD2A Tudor domain (human) inhibition | 4.4% of 390,000 active | O75164 | Potency, µM (top dose mostly 114 µM), most hits filed as inhibitors | AlphaScreen JMJD2A-Tudor / H3K4me3 peptide binding; further: nearly all actives have a fitted effect of over 50% in size
G9a block: inhibitors of human histone lysine methyltransferase G9a | G9a H3K9 monomethylation, AlphaScreen, 2 h | Potency, µM (highest dose often 102 µM), actives largely listed as inhibitors | 8.8% of 350,000 active | AID 504332; further: nearly all actives have a fitted effect of over 75% in size
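Quantitative HTS format: methyltransferase activity on a biotin-tagged H3K9 peptide is measured by AlphaScreen, using a rabbit anti-monomethyl-H3K9 antibody with streptavidin donor and anti-IgG acceptor beads. Final levels are 20 nM enzyme, 500 nM peptide, 20 uM SAM; 2 h RT.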
Sfp PPTase inh: Sfp phosphopantetheinyl transferase inhibition. Q9F4F7. Biochemical Sfp PPTase activity, qHTS. Potency, µM, most hits filed as inhibitors. 3.5% of 310,000 active. AID 1490;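 further: the enzyme is Sfp with the accession as filed and its product quenches rhodamine fluorescence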
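Buffer: 50 mM Hepes-Na pH 7.6, 10 mM MgCl2, 0.01% Nonidet P-40, 0.01% BSA. Enzyme 15 nM, pre-exposed to compound 15 min; substrates then added and fluorescence change tracked over 30 min.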
HP1b binding inh: HP1-beta chromodomain-methylated histone interaction inhibition. AlphaScreen HP1-beta / biotin-H3K9me3 peptide binding. Potency, µM (titrated, usually from 114 µM), actives largely listed as inhibitors. 0.56% of 390,000 active; further: nearly all actives have a fitted effect of over 70% in size
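Compound inhibition of the preformed complex between 50 nM HP1-beta and 50 nM biotinylated H3K9me3 peptide was read by AlphaScreen. Buffer was PBS pH 7.4 with 0.01% Tween-20. Incubations ran 30 min at room temperature, with 10 ug/mL donor/acceptor beads.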
L3MBTL1 inh: L3MBTL1 (human) inhibition; AlphaScreen L3MBTL1–H3K9me1 peptide binding; AID 485360; Q9Y468; 0.66% of 230,000 active; Potency, µM (doses to about 57.1 µM), usual class: inhibitors; further: nearly all actives have a fitted effect of over 60% in size
Target sequence (Q9Y468 whole entry, looked up): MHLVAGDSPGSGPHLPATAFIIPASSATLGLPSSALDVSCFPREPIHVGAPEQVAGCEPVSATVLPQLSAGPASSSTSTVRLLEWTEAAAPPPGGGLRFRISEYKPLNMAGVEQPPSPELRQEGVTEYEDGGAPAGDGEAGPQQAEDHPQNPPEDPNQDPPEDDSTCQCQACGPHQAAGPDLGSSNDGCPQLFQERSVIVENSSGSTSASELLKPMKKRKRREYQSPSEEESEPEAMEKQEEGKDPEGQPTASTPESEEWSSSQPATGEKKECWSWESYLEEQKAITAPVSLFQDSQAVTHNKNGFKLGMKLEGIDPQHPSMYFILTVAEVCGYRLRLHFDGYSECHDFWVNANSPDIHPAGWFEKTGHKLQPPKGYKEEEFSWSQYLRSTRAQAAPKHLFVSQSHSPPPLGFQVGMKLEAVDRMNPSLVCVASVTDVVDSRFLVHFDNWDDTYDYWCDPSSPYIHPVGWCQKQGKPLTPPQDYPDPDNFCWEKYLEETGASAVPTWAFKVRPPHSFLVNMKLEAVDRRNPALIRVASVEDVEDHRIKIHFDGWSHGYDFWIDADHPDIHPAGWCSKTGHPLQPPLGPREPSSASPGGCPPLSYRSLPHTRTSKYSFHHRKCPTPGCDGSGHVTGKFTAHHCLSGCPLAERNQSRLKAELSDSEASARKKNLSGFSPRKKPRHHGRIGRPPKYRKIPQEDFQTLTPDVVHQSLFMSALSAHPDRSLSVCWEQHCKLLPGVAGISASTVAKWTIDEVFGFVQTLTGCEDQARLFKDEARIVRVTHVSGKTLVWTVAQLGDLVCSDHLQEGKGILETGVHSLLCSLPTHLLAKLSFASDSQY
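Read-out is AlphaScreen signal from streptavidin donor and nickel chelate acceptor beads (10 ug/mL final each) bridging L3MBTL1 (50 nM) and biotinylated K9-monomethylated H3(1-15) peptide (75 nM), after 30 min compound exposure at room temperature.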
BAZ2B block: inhibitors of human BAZ2B bromodomain. Q9UIF8. AlphaScreen BAZ2B-H3K14Ac peptide displacement. Potency, µM (highest dose often 114 µM), usual class: inhibitors. 4.4% of 360,000 active. AID 504333; further: nearly all actives have a fitted effect of over 60% in size
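Inhibition is scored as reduced AlphaScreen emission. The BAZ2B/b-H3(5-23)K14Ac complex (50 nM each) in PBS pH 7.4, 0.01% Tween-20 meets compound (up to 110 uM) for 30 min at RT before bead addition.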
Numbers stand for hits; [ ] = dose if it differs, or a comment. The call rests on the fitted dose curve; in most records, active means well fitted curve in the direction sought with a large enough effect; inconclusive means small, poorly fitted or top-dose-only effect, or another doubt; inactive means no such curve, though single readings can be large; an effect the other way counts as inactive or inconclusive.

Cc1ccc(-c2csc(NC(=O)c3ccno3)n2)cc1 was read as JMJD2A Tudor inh 79µM, G9a block 50µM, Sfp PPTase inh inactive, HP1b binding inh inactive and BAZ2B block inconclusive.
For O=S(=O)(Nc1nc(-c2sccc2Cl)cs1)c1cc(Cl)ccc1Cl the results were JMJD2A Tudor inh 50µM, G9a block inconclusive, Sfp PPTase inh inactive, HP1b binding inh inconclusive, L3MBTL1 inh inactive and BAZ2B block 50µM.
C#CCOCCOCCOCCNc1nc(N2CCN(C(=O)[C@H](CCCCN)n3cc(C(N)CO)nn3)CC2)nc(N2CCN(C(=O)[C@H](CCC(=O)O)n3cc(C(N)[C@H](C)CC)nn3)CC2)n1 (stereo not given in full) was read as G9a block inconclusive, Sfp PPTase inh inactive, L3MBTL1 inh inactive and BAZ2B block 39.8µM.
For Nc1ccc(C(=O)Nc2ccccc2C(=O)O)cc1 the results were JMJD2A Tudor inh inactive, G9a block 40µM, Sfp PPTase inh inactive, HP1b binding inh inactive and BAZ2B block inactive.
Screening Cn1ccnc1SCC(=O)c1ccc(Cl)cc1 returned JMJD2A Tudor inh inactive, G9a block 50µM, Sfp PPTase inh inconclusive, HP1b binding inh inactive and BAZ2B block inactive.
For CCOc1ccc(-n2c(SCC(=O)N3CCCC3)nc3c([nH]c4ccccc43)c2=O)cc1 the results were JMJD2A Tudor inh inactive, G9a block inactive, HP1b binding inh inactive and BAZ2B block inactive.
O=[N+]([O-])c1cc2oc3c(c2c(C=NCc2ccccc2)c1O)CCCC3 was read as JMJD2A Tudor inh 70.8µM, G9a block inactive, Sfp PPTase inh inactive, HP1b binding inh inconclusive, L3MBTL1 inh inactive and BAZ2B block inactive.
Screening O=C(COc1ccc2oc3c(c2c1)CCCC3)Nc1cccc(Br)c1 returned JMJD2A Tudor inh inactive, G9a block inconclusive, HP1b binding inh inactive and BAZ2B block inconclusive.
Screening CC1CN2C(c3ccc(Cl)cc3)=CSC2=N1 (stereo not given) returned JMJD2A Tudor inh inactive, G9a block 45µM, Sfp PPTase inh inactive, HP1b binding inh inactive, L3MBTL1 inh inactive and BAZ2B block inactive.
For Cc1nn(C)c(C)c1S(=O)(=O)N(CC(=O)NCCCN1CC(C)CC(C)C1)c1ccc(C(C)C)cc1 (stereo not given) the results were JMJD2A Tudor inh inactive, G9a block inconclusive, Sfp PPTase inh inactive, HP1b binding inh inactive and BAZ2B block inactive.
`COc1cc(C(C2C(=O)CC(C)(C)CC2=O)C2C(=O)CC(C)(C)CC2=O)ccc1O` gave JMJD2A Tudor inh inactive, G9a block inactive[0.501 µM], Sfp PPTase inh 56.2µM, HP1b binding inh inactive and BAZ2B block inactive.
Screening COC(=O)CSc1nnc(-c2sc3cc(OC)ccc3c2Cl)n1C returned JMJD2A Tudor inh inactive, G9a block 6.3µM, Sfp PPTase inh inactive, HP1b binding inh inactive, L3MBTL1 inh inactive[11.4 µM] and BAZ2B block inactive.
Screening Cc1cc(C)c(OCC(=O)Nc2nc(-c3ccccn3)cs2)c(C)c1 returned JMJD2A Tudor inh inactive, G9a block 44.7µM, Sfp PPTase inh inactive, HP1b binding inh inactive and BAZ2B block 50.1µM.
For CC(C)(C)NC[C@H](O)CSc1nc(-c2ccc(C(N)=O)s2)cs1 the results were G9a block inconclusive and Sfp PPTase inh inactive.
`CC(NCC(=O)Nc1ccccc1C(=O)NC1CC1)c1ccc(S(C)(=O)=O)cc1` (stereo not given) gave JMJD2A Tudor inh inactive, G9a block inactive, HP1b binding inh inactive, L3MBTL1 inh inactive and BAZ2B block inactive.
`Cc1ccc(S(=O)(=O)CCN2CCC(n3cccc3)CC2)cc1` gave JMJD2A Tudor inh inactive, Sfp PPTase inh inactive, HP1b binding inh inactive, L3MBTL1 inh inactive and BAZ2B block 39.8µM.
Screening C#CCSc1nc2sc3c(c2c(=O)n1C)CCC3 returned JMJD2A Tudor inh 79µM, G9a block 45µM, Sfp PPTase inh inactive, HP1b binding inh inconclusive and BAZ2B block 50µM.
For O=C(c1ccc2c(=O)n(Cc3ccco3)c(=S)[nH]c2c1)N1CCN(Cc2ccc3c(c2)OCO3)CC1 the results were JMJD2A Tudor inh inconclusive and HP1b binding inh inactive.
`O=C(COc1ccccc1)N/N=C/c1ccc([N+](=O)[O-])o1` gave JMJD2A Tudor inh inactive, G9a block inactive, Sfp PPTase inh inactive, HP1b binding inh inactive, L3MBTL1 inh inactive and BAZ2B block inactive.
`COC(=O)CN=Cc1c(C)[nH]n(-c2ccccc2)c1=O` gave JMJD2A Tudor inh inactive, G9a block inconclusive, Sfp PPTase inh inactive, HP1b binding inh inactive, L3MBTL1 inh inactive and BAZ2B block inactive.
Screening Clc1ccc2nc(CN3CCCc4ccccc43)cn2c1 returned JMJD2A Tudor inh 50µM, G9a block inconclusive, Sfp PPTase inh inactive, HP1b binding inh inactive, L3MBTL1 inh inconclusive and BAZ2B block 50µM.
Screening CCCOC(=O)CCCN1C(=O)/C(=C2\SC(=S)N(CCCC(=O)OCCC)C2=O)SC1=S returned JMJD2A Tudor inh inconclusive, G9a block 1.12µM, Sfp PPTase inh inactive, HP1b binding inh inconclusive, L3MBTL1 inh inactive and BAZ2B block 3.16µM.
`S=c1[nH]nc(-c2ccco2)n1/N=C/c1ccccn1` gave G9a block inactive, Sfp PPTase inh 79µM, L3MBTL1 inh inactive[11.4 µM] and BAZ2B block 50µM.
Cc1ccc(C(=O)Nc2cc3c(cc2N2CCCCC2)n(C)c(=O)n3C)cc1 was read as JMJD2A Tudor inh inactive, G9a block inactive, Sfp PPTase inh inactive, HP1b binding inh inactive and BAZ2B block inactive.
For CCN(C(=O)COC(=O)c1ccc(Cl)nc1)C1CCS(=O)(=O)C1 (stereo not given) the results were JMJD2A Tudor inh inactive, G9a block inactive, Sfp PPTase inh inactive, HP1b binding inh inactive and BAZ2B block inactive.
`COc1ccccc1NS(=O)(=O)c1cc(NC(=O)c2cc[n+]([O-])cc2)ccc1N1CCCC1` gave JMJD2A Tudor inh 63.1µM, G9a block inconclusive, Sfp PPTase inh 11.2µM, HP1b binding inh inconclusive and L3MBTL1 inh inactive.
`Cc1cc(C)cc(-n2c(C)cc(C(=S)N3CCOCC3)c2C)c1` gave JMJD2A Tudor inh 56.2µM, G9a block 4.47µM, Sfp PPTase inh inconclusive, HP1b binding inh inconclusive, L3MBTL1 inh inactive and BAZ2B block 44.7µM.
Screening Cc1ccc2oc(=O)c(/C=C(\O)c3ccco3)nc2c1 returned JMJD2A Tudor inh inactive, Sfp PPTase inh inconclusive, HP1b binding inh inactive, L3MBTL1 inh inactive and BAZ2B block inactive.
`CCn1c(NN)nc2sc3c(c2c1=O)CCC3` gave JMJD2A Tudor inh inconclusive, G9a block 45µM, Sfp PPTase inh 56µM, HP1b binding inh inactive and BAZ2B block inactive.
For O=C(c1ccc2nc(N3CCOCC3)sc2c1)N1CCCC1 the results were JMJD2A Tudor inh inactive, G9a block inconclusive, Sfp PPTase inh inactive, HP1b binding inh inactive, L3MBTL1 inh inactive and BAZ2B block inactive.

Bioassay records from PubChem BioAssay.
